Test [1] is described as follows: antimalarial activity against Dd2 strain (AID 2302;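 active means growth inhibition above 50% at the single 2 µM test dose, taken to imply half-maximal potency below 2 µM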;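 further: 0% = DMSO untreated growth and 100% = chloroquine plus artemisinin killed control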). The conditions noted are these: P. falciparum Dd2 in RBCs, LDH growth readout, 72 h; at 2 µM; stronger effect = higher value.
Test [2] can be described thus: human hepatoma cell viability loss – ATP luminescence, cytotoxicity control for P. falciparum antimalarial project, primary screen (AID 2303;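 active means inhibition above 50%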;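 further: 0% = DMSO wells and 100% = digitonin-killed cells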). The conditions noted are these: HepG2 viability, 24-48 h, at 10 µM, stronger effect = higher value.
In test [3] the target is L-lactate dehydrogenase (Plasmodium falciparum (isolate CDC / Honduras)) (UniProt Q27743). Briefly: PfLDH activity inhibition – cell lysate, 3D7 strain, counter-screen for P. falciparum growth inhibition project (AID 2304).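 Further: 0% = vehicle and 100% = reference inhibitor.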 As to conditions: P. falciparum 3D7 crude extract, LDH APAD/NBT absorbance; at 2 µM; stronger effect = higher value.
Test [4] in a line: inhibition of 3D7 malaria parasite growth – strain 3D7 (AID 2306).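 Further: 0% = DMSO wells and 100% = chloroquine plus artemisinin control wells.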 As to conditions: P. falciparum 3D7 erythrocytic growth, LDH absorbance, 72 h; at 2 µM; stronger effect = higher value.
The target of test [5] is Calcium-dependent protein kinase 1 (Plasmodium falciparum (isolate 3D7)) (UniProt P62344). Briefly: PfCDPK1 kinase inhibitors, biochemical, TCAMS library (AID 1159585; cut-off not given, nearly all actives have IC50 up to about 0.98 µM;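 further: inhibitors leave more ATP so luminescence rises with inhibition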). The conditions noted are these: recombinant PfCDPK1, Kinase-Glo ATP depletion luminescence. (In general: In Kinase-Glo more light means more ATP remaining.)
The target of test [6] is Plasmodium falciparum protein kinase 6 (PK6, PF3D7_1337100) (UniProt Q8IDW1). Briefly: PfPK6 kinase inhibitors, biochemical, TCAMS library (AID 1159586). As to conditions: recombinant PfPK6, Kinase-Glo ATP depletion luminescence.
For test [7], the target named is Protein kinase 7 (PK7), Plasmodium falciparum 3D7 (PF3D7_0213400) (UniProt Q7YTF7). Briefly: inhibition of Plasmodium PK7 catalytic activity – biochemical, TCAMS antimalarial set, Kinase-Glo luminescence (AID 1159587). As to conditions: recombinant PfPK7, Kinase-Glo ATP depletion luminescence.
Test [8] has as its target Calcium-dependent protein kinase 4 (Plasmodium falciparum (isolate 3D7)) (UniProt Q8IBS5). Briefly: PfCDPK4 kinase inhibitors, biochemical, TCAMS library (AID 1159588; cut-off not given, nearly all actives have IC50 up to about 0.91 µM). The conditions noted are these: recombinant PfCDPK4, Kinase-Glo ATP depletion luminescence.

Experimental findings from PubChem BioAssay are described below.

A number with no mark means an inactive call. For some of these results: Results with a measured potency or affinity are listed apart. Active and inactive are the calls of the source. Unless noted, how the calls were made is not given here.

Protein kinase 7 (PK7), Plasmodium falciparum 3D7 (PF3D7_0213400), sequence (Q7YTF7 1-343): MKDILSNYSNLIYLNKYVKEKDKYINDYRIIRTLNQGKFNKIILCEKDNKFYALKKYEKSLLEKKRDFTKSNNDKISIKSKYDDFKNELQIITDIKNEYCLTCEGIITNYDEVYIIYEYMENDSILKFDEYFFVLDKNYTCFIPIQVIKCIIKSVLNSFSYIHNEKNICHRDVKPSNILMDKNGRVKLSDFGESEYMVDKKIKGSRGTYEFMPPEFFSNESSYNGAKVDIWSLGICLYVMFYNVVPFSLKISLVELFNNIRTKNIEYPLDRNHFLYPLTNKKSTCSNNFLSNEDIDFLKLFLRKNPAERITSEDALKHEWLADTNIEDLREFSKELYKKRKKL
L-lactate dehydrogenase (Plasmodium falciparum (isolate CDC / Honduras)), sequence (Q27743 whole entry, looked up): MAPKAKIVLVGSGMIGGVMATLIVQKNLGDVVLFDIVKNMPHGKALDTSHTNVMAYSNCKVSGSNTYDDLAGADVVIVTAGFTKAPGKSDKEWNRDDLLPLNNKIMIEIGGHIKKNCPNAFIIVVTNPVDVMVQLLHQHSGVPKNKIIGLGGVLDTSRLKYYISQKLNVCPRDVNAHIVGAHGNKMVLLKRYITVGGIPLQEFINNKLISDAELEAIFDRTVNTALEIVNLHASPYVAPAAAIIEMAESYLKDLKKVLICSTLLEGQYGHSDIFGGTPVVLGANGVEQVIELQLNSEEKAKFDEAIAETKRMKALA
Calcium-dependent protein kinase 1 (Plasmodium falciparum (isolate 3D7)), sequence (P62344 whole entry, looked up): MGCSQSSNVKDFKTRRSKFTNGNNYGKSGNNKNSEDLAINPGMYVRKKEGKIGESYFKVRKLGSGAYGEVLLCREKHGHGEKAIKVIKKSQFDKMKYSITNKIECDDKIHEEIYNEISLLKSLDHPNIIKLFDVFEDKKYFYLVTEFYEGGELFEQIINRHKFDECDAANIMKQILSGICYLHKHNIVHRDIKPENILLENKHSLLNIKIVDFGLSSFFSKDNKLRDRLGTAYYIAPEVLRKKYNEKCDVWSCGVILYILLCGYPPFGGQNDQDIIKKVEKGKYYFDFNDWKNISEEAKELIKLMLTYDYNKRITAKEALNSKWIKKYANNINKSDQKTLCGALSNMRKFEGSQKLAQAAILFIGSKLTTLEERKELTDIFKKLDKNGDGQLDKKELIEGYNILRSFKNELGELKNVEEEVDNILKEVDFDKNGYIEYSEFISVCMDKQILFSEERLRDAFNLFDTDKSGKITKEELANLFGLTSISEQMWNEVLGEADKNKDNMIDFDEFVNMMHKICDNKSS
Plasmodium falciparum protein kinase 6 (PK6, PF3D7_1337100), sequence (Q8IDW1 1-305): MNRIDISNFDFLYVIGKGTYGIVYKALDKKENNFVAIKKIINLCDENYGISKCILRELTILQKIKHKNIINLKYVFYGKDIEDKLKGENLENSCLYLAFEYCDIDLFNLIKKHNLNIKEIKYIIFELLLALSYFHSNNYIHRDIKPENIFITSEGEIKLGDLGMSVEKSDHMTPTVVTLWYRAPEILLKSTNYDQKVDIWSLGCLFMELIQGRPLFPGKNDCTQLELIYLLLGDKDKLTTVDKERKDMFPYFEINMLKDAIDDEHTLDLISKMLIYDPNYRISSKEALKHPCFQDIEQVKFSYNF
Calcium-dependent protein kinase 4 (Plasmodium falciparum (isolate 3D7)), sequence (Q8IBS5 whole entry, looked up): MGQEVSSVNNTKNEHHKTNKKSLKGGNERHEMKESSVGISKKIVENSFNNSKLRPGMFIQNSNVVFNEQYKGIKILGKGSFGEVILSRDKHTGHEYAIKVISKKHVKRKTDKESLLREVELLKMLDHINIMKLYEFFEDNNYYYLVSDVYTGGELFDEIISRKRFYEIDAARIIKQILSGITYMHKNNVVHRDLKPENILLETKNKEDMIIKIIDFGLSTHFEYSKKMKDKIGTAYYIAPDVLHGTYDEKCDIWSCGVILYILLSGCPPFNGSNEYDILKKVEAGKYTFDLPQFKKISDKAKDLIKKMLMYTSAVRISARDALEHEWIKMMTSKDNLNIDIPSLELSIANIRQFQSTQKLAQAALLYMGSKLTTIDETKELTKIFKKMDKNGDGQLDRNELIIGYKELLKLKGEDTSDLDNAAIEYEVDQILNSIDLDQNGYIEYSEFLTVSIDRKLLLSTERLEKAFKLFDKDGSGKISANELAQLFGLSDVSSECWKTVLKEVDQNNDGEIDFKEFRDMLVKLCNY

For orientation: inhibition means the relative decrease from the control value, in per cent. With `COc1ccc(Nc2nc(NC3CCCC3)cc(-c3ccc(OC)cc3)n2)cc1`, the values for the growth inhibition in test [1] and in test [4] were 15% and 86% (active), respectively. Besides, the inhibition in test [2] is 12%; in test [3] it was 2%. Further, the result in test [5], in test [6], in test [7] and in test [8] was inactive.

Consider `O=C(Nc1cccc(-c2csc(-c3nc4ccccc4[nH]3)c2)c1)c1cc(=O)c2ccccc2[nH]1`, for which the values for the growth inhibition in test [1] and in test [4] were 39% and 98% (active), respectively. Besides, the inhibition in test [2] was 41%; in test [3], -2%. Besides, the result in test [5], in test [6], in test [7] and in test [8] was inactive.

With `Cc1cc(N[C@@H](CC(C)C)C(=O)Nc2ccccc2)nc(NCC2CCCCC2)n1`, the growth inhibition is 95% (active) in test [1] and 101% (active) in test [4]. The figures for the inhibition in test [2] and in test [3] were 8% and 1%, respectively. Also, the result in test [5], in test [6], in test [7] and in test [8] was inactive.

As for `CC(C)CNCc1cccc(-c2cccc(CN(CCCN3CCN(C)CC3)C(=O)CCC3CCCC3)c2)c1`, the growth inhibition in test [1] is 96% (active); in test [4], 100% (active). Moreover, the inhibition in test [2] was 45%; in test [3], -7%. For the same compound, the outcome in test [5], in test [6], in test [7] and in test [8] was inactive.

In the case of `COc1cc2nc(N(C)CC3COc4ccccc4O3)nc(N)c2cc1OC` (stereo not given), the values for the growth inhibition in test [1] and in test [4] were 26% and 94% (active), respectively. Also, the inhibition in test [2] is 11%; in test [3] it was -1%. Further, the result in test [5], in test [6], in test [7] and in test [8] was inactive.

For the compound `CCN(CCCN1CCCCC1)c1cc(C)nc(Nc2cc(Cl)ccc2C)n1`, the growth inhibition in test [1] was 37%; in test [4], 99% (active). In addition, the inhibition in test [2] is 36%; in test [3], -1%. Further, the outcome in test [5], in test [6], in test [7] and in test [8] was inactive.

In the case of `CCC(C)(C)C1CCc2[nH]c3ccccc3c(=O)c2C1` (stereo not given), the growth inhibition in test [1] was 96% (active); in test [4], 97% (active). Also, the inhibition in test [2] is 16%; in test [3], -4%. Further, the outcome in test [5], in test [6], in test [7] and in test [8] was inactive.

For the compound `O=C(/C=C/c1ccc(Cl)c(Cl)c1)NCCCCCN1CCC(NC(=O)Nc2ccc(Cl)cc2F)CC1`, the values for the growth inhibition in test [1] and in test [4] were 40% and 101% (active), respectively. In addition, the values for the inhibition in test [2] and in test [3] were 100% (active) and -8%, respectively. The result in test [5], in test [6], in test [7] and in test [8] was inactive.

As to `CC(C)Oc1ccccc1-c1csc(C(=O)NCC2CCN(Cc3ccc(C(C)(C)C)cc3)C2)c1` (stereo not given), the growth inhibition in test [1] is 45%; in test [4], 90% (active). In addition, the inhibition is 59% (active) in test [2] and 2% in test [3]. Also, the result in test [5], in test [6], in test [7] and in test [8] was inactive.

For `CC(C)CNC(=O)c1cncc(-c2ccc(CN(C)C3CCN(C)CC3)cc2)c1`, the values for the growth inhibition in test [1] and in test [4] were 84% (active) and 101% (active), respectively. For the same compound, the inhibition is 15% in test [2] and -1% in test [3]. Besides, the outcome in test [5], in test [6], in test [7] and in test [8] was inactive.

Turning to `COc1ccc(CNC2Cc3ccccc3C2)cc1-c1ccc(S(=O)(=O)NCCN2CCCC2)cc1`, the figures for the growth inhibition in test [1] and in test [4] were 61% (active) and 101% (active), respectively. Moreover, the inhibition is 40% in test [2] and -7% in test [3]. Moreover, the outcome in test [5], in test [6], in test [7] and in test [8] was inactive.

`CCC(CCON1C(N)=NC(N)=NC1(C)C)c1ccc(Cl)cc1` (stereo not given): the growth inhibition was 95% (active) in test [1] and 94% (active) in test [4]. For the same compound, the inhibition in test [2] is 66% (active); in test [3], 1%. Also, the result in test [5], in test [6], in test [7] and in test [8] was inactive.

As for `O=C(Nc1cc(C(F)(F)F)ccc1-n1cncn1)C1(c2ccccc2)CC1`, the growth inhibition in test [1] and in test [4] was 100% (active) each time. The inhibition was 11% in test [2] and 3% in test [3]. Also, the result in test [5], in test [6], in test [7] and in test [8] was inactive.

With `COc1cccc(C(=O)N2CCN(Cc3cccc(NC(=O)c4cccs4)c3)CC2)c1`, the growth inhibition in test [1] and in test [4] was 95% (active) in each case. The inhibition in test [2] is 6%; in test [3] it was -2%. Besides, the outcome in test [5], in test [6], in test [7] and in test [8] was inactive.

For the compound `CC1CN(CC(O)Cn2c3ccc(Br)cc3c3cc(Br)ccc32)CC(C)O1` (stereo not given), the figures for the growth inhibition in test [1] and in test [4] were 100% (active) and 102% (active), respectively. The inhibition is -1% in test [2] and 3% in test [3]. For the same compound, the outcome in test [5], in test [6], in test [7] and in test [8] was inactive.

For the compound `Cc1cc(Nc2ccc(C)c(Cl)c2)n2ncnc2n1`, the values for the growth inhibition in test [1] and in test [4] were 91% (active) and 98% (active), respectively. The inhibition in test [2] is 6%; in test [3], -1%. The outcome in test [5], in test [6], in test [7] and in test [8] was inactive.

With `O=S(=O)(NCCN1CCCC1)c1cccc(-c2cccc(CNCc3ccc(F)cc3)c2)c1`, the values for the growth inhibition in test [1] and in test [4] were 73% (active) and 99% (active), respectively. Besides, the inhibition is 41% in test [2] and 4% in test [3]. Besides, the outcome in test [5], in test [6], in test [7] and in test [8] was inactive.

For `NC(=O)c1cnc2cc(-c3ccncc3)cc(Nc3ccc(NC(=O)C4CCCCC4)cc3)c2c1`, the growth inhibition in test [1] is 99% (active); in test [4], 98% (active). The inhibition was 58% (active) in test [2] and 0% in test [3]. Moreover, the result in test [5], in test [6], in test [7] and in test [8] was inactive.

In the case of `CN1CCCN(c2ccnc3cc4c(cc23)N(C(=O)c2ccc(Cl)cc2)CC4)CC1`, the growth inhibition in test [1] is 0%; in test [4], 100% (active). For the same compound, the inhibition is 0% in test [2] and 4% in test [3]. The result in test [5], in test [6], in test [7] and in test [8] was inactive.

As to `O=C(Nc1ccc(-c2cccc(-c3nc4ccccc4[nH]3)c2)cc1)Nc1ccc(Cl)c(Cl)c1`, the values for the growth inhibition in test [1] and in test [4] were 80% (active) and 101% (active), respectively. Also, the values for the inhibition in test [2] and in test [3] were 61% (active) and -2%, respectively. Also, the result in test [5], in test [6], in test [7] and in test [8] was inactive.
